The source of these data is PubChem BioAssay (NCI).

Compounds without any hit were thinned out: in the full panel of roughly 83,000, 20% have a hit.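 Growth was measured after 48 h exposure to one concentration of compound in 96-well plates. Values under 10 count as active.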 Values without a mark were called inactive. The source made the active and inactive calls.

This test has as its system HL-60(TB) leukemia. As to the kind of experiment: NCI-60 one-dose screen, 48 h (100 = growth as untreated, 0 = no growth, -100 = all killed). As to conditions: 10 µM unless noted.
For `CN(C)C(=O)C1=NC(CO)C(=O)N(c2ccc(Cl)cc2)N1` (stereo not given), the growth is 110%.

On to `C/C(=C(/C)C1CC1CCNC1CCC(NC(=O)OC(C)(C)C)CC1)c1ccccc1` (stereo not given), for which the growth is 56.6%.

Consider `COc1cc(C(=O)c2cc(C(C)=O)c3cccc(C)n23)cc(OC)c1OC`, for which the growth is 10.7%.

In the case of `O=C(CSc1nc2ccccc2c(=O)n1-c1ccccc1)Nc1ccc(-c2nc3ccc([N+](=O)[O-])cc3[nH]2)cc1`, the growth is 89.3%.

Regarding `O=C(COc1ccc(C2SCC(=O)N2c2ccc(F)cc2)cc1)c1ccccc1` (stereo not given), the growth was 98.6%.

In the case of `Cc1ccc(-c2nc(C(Cl)Cl)nc3cc(-c4ccccc4)nn23)cc1`, the growth is -12% (active).

In the case of `CS(=O)(=O)c1nccc(-c2c(-c3ccc(F)c(OCc4ccccc4)c3)nc3sccn23)n1`, the growth is 5.59% (active).

`COc1ccc(/C=N\NC(=O)c2cnn(CC(O)c3ccccc3)c2N)cc1OCc1ccc(Cl)cc1` (stereo not given): the growth is 99.7%.

For `Nc1cc(-c2c[nH]c3ccc(Cl)cc23)nc2cc(-c3c[nH]c4ccc(Cl)cc34)nn12`, the growth was 43.9%.

`NS(=O)(=O)c1ccc(Nc2nc(Nc3ccccc3)nc3nnc(SCC(=O)NC4CCCCC4)n23)cc1`: the growth was 106%.

In the case of `O=C1/C(=C/c2ccc([N+](=O)[O-])cc2)SC(=Nc2ccccc2)N1Nc1ccccc1`, the growth is 25.8%.

For the compound `O=C1/C(=C/c2ccccc2[N+](=O)[O-])Oc2ccc(O)cc21`, the growth was 24.3%.

Take `CC1(C)[C@@H](O)CC[C@]2(C)[C@H]3CC[C@@H]4[C@H]5[C@H](C(=O)/C=C\c6ccc([N+](=O)[O-])cc6)CC[C@]5(O)CC[C@@]4(C)[C@]3(C)CC[C@@H]12`: the growth is 27.9%.

For `COc1ccc(/C(N)=N/C(N)=N/c2nc3ccccc3s2)cc1`, the growth was 108%.

As for `C#CCOc1ccc(/C=N/Nc2nc(-c3cc(Cl)ccc3Cl)cs2)cc1`, the growth was 91%.

For `CC(C)(C)c1ccc(C(=O)Nc2sc3c(c2C(N)=O)CC/C(=N\O)C3)cc1`, the growth is 4.37% (active).

As to `CCN1C(=S)N(CC)C2C1N=C(SC)N2/N=C/C=C/c1ccccc1[N+](=O)[O-]` (stereo not given), the growth is 84.3%.

In the case of `CCCn1cnc2c(c1=N)C(c1ccc(OC)cc1)c1sc3c(C)cccc3c1O2` (stereo not given), the growth is 0.388% (active).

For `NC(N)=Nc1ccc(Oc2cccc(NC(N)=Nc3ccc(Cl)c(C(F)(F)F)c3)c2)cn1`, the growth was 0.375% (active).

As for `CN1c2ccccc2Sc2cc(/C=N/Nc3ccnc4cc(Cl)ccc34)ccc21`, the growth was 77.1%.

Turning to `COc1cc(OC)c(C2C(Cl)C(=O)N2Nc2ncnc3ccccc23)cc1OC` (stereo not given), the growth is 108%.

On to `CCN(CC)c1ccc2c(c1)Oc1nc(N)c(C#N)c(N)c1C2Sc1ccc(F)cc1` (stereo not given), for which the growth is -18.4% (active).

For the compound `CCc1cccc2c3c(sc12)C(c1ccc(Cl)cc1)C(C#N)=C(/N=C/c1ccc(Cl)cc1)O3` (stereo not given), the growth is -6.78% (active).

With `CN1CCN(Cc2ccc(NC(=O)c3cncc(C#Cc4cnc5[nH]ncc5c4)c3)cc2C(F)(F)F)CC1`, the growth was 8.94% (active).

Consider `CCCCNNC(=O)c1ccc(-c2cccc(F)c2F)cc1`, for which the growth is 28.4%.

In the case of `NC(N)=Nc1ccc(Nc2cccc(Nc3ccc(Cl)c(C(F)(F)F)c3)c2)cn1`, the growth is -40.5% (active).

On to `O=C(O)c1ccc(-n2cc(CNc3cccc(Cl)c3)c(-c3ccc(F)cc3)n2)cc1`, for which the growth is 105%.

As for `O=S(=O)(NCCCNc1nccc(-n2cnc3ccccc32)n1)c1ccc(F)cc1`, the growth is 90.9%.

As to `Fc1ccc(-c2cc3nc(C(Cl)Cl)nc(-c4ccccc4)n3n2)cc1`, the growth was -17.3% (active).

Take `C#C[C@]1(O)CC[C@H]2[C@@H]3CC=C4c5sc(Nc6cc(C)cc(C)c6)nc5CC[C@]4(C)[C@H]3CC[C@@]21C`: the growth is -2.89% (active).

Consider `O=C1[C@H]2Cc3c([nH]c4ccccc34)[C@H](c3ccc(Cl)cc3)N2C(=O)CN1C1CCN(Cc2c(Cl)cccc2Cl)CC1`, for which the growth was 62.1%.

In the case of `O=C(CN1CCN(c2cc(=O)n(-c3ccccc3)c3ccccc23)CC1)Nc1cccc(C(F)(F)F)c1`, the growth is 28.6%.

As to `Clc1ccc2oc3c(NCCCn4ccnc4)c4ccccc4nc3c2c1`, the growth is 29%.

With `CN1CCN(c2ccc(Nc3nc(NCCCNS(=O)(=O)c4ccccc4)c4sccc4n3)cc2)CC1`, the growth is -32.9% (active).

Regarding `CCOC(=O)c1c(Nc2ccccc2)nn2c(-c3cccs3)ccnc12`, the growth was 74.9%.

On to `CC1=CC(=O)CC(C)(C)[C@@]1(O)/C=C/C(C)=C\C(=O)O`, for which the growth is -41.9% (active).

Turning to `O=C(CSc1nnc(-c2ccc3nc(-c4ccc(Cl)cc4)[nH]c3c2)o1)Nc1ccc(C(=O)/C=C/c2ccc(Cl)cc2)cc1`, the growth is 86%.

Regarding `CCc1cccc(NC(=O)CNc2cc(S(=O)(=O)N(C)C)cc(C)c2C)c1`, the growth is 128%.

Take `O=C(CCCCCCN1CC(=O)N2[C@@H](c3ccccc3Br)c3[nH]c4ccccc4c3C[C@H]2C1=O)NO`: the growth is 5.1% (active).

In the case of `O=C(CSc1nc2sc3c(c2c(=O)n1-c1ccc(Cl)cc1)CCCC3)NNC(=O)Nc1ccc(Cl)c(C(F)(F)F)c1`, the growth was 6.38% (active).
